Assay results from PubChem BioAssay (NCATS).
Where “and” joins values, the source holds several entries; their conditions need not be identical. Identical values can stand only once. Records with an inconclusive call do not appear. Calls of active or inactive are those of the source. Unless noted, calls follow the shape of the dose curve; as a rule, active = well fitted curve in the direction sought with a large enough effect; inconclusive = small, poorly fitted or top-dose-only effect, or another doubt; inactive = no such curve, though single readings can be large; an effect the other way counts as inactive or inconclusive.

What was measured:
[1] = qHTS for small molecule inhibitors of Yes1 kinase: Counter Assay (AID 686950);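 also: no kinase present so only ADP-Glo detection of a fixed ADP amount is tested; luminescence from ADP-Glo reporting ADP in a fixed ATP and ADP mixture; 0% = DMSO wells with ATP plus ADP and -100% = ATP-only wells without ADP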
How it was run: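 Enzyme-free detection counter-screen: compounds preincubated 20 min in buffer, then 0.08 mM ATP plus 0.02 mM ADP added for 60 min at room temperature; ADP-Glo luminescence. Buffer 50 mM Tris pH 7.5, 10 mM MgCl2, 150 mM NaCl; normalized to ATP+ADP and ATP-only controls.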

[2] = qHTS profiling for inhibitors of Plasmodium falciparum (3D7) proliferation (AID 743322; call rule not given here;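 also: infected erythrocytes exposed to compound for 72 h before lysis; 100% = DMSO vehicle wells and 0% = 0.29 µM artemisinin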); conditions: P. falciparum 3D7 proliferation; at 28.7 µM (top of the series) unless noted
How it was run: (§1)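 Erythrocytes infected with P. falciparum (0.3% parasitemia, 2.5% hematocrit) incubated with compounds 72 h at 37 C, 5% CO2. Lysis with saponin/Triton buffer containing SYBR Green I, overnight at room temperature in the dark; DNA fluorescence (485/535 nm) normalised to 0.29 uM artemisinin and DMSO.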

[3] = qHTS profiling for inhibitors of Plasmodium falciparum (HB3) proliferation (AID 743324); conditions: Plasmodium falciparum HB3 blood-stage proliferation; at 28.7 µM (top of the series) unless noted;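 also: 100% = DMSO vehicle wells and 0% = artemisinin-treated control wells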
How it was run: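 P. falciparum HB3 grown in erythrocytes (0.3% parasitemia, 2.5% hematocrit final) with compound for 72 h at 37 C, 5% CO2. Parasite DNA detected by SYBR Green after saponin/triton lysis overnight; normalized to 0.29 uM artemisinin and DMSO.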

[4] = qHTS profiling of the MIPE4 collection as inhibitors of Plasmodium falciparum (DD2) proliferation (AID 743345; call rule not given here); conditions: P. falciparum Dd2 in erythrocytes, SYBR Green DNA, 72 h; at 28.5 µM (top of the series) unless noted
How it was run: as §1

[5] = qHTS profiling of the MIPE4 collection as inhibitors of Plasmodium falciparum (DD2) proliferation (Rep 2) (AID 743346; call rule not given here); conditions: P. falciparum Dd2 in erythrocytes, SYBR Green DNA, 72 h; at 28.5 µM (top of the series) unless noted
How it was run: as §1

[6] = qHTS profiling of the MIPE4 collection as inhibitors of Plasmodium falciparum (HB3) proliferation (AID 743347; call rule not given here;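 also: plate controls were DMSO vehicle wells for no effect and artemisinin wells for full effect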); conditions: P. falciparum HB3 in erythrocytes, SYBR Green DNA, 72 h; at 28.5 µM (top of the series) unless noted
How it was run: as §1

[7] = High-throughput drug toxicity screening in the BPDCN cell line Gen2.2 (AID 1224824; call rule not given here;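 also: cells exposed to compounds for 48 h before reading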); conditions: Gen2.2 BPDCN cells; at 45.8 µM (top of the series) unless noted
How it was run: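 Gen2.2 cells (500/well) in phenol red-free RPMI with 10% FBS were exposed to compounds for 48 h at 37 °C, 5% CO2. Viability was read by CellTiter-Glo luminescence and normalized to DMSO (100%) and 9.2 uM bortezomib (0%).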

[8] = biological target: Arylsulfatase A (Homo sapiens) (UniProt P15289); test: qHTS screen for enhancers of Arylsulfatase A (ASA1): LOPAC Validation Assay (AID 720538); also: potency is read from the fitted curve at half-maximal effect
How it was run: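 SV40-transformed skin fibroblasts from an MLD patient (ASA-I179S) were treated with compounds for 48h at 37 degree C, then lysed with 0.5mM pNCS final substrate for 14h at room temperature; NaOH stop, fluorescence read (Ex=525 nm; Em=598 nm).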

[9] = qHTS for compounds that reverse cellular toxicity of Amyloid beta (A-beta) peptide in yeast: LOPAC Validation Assay (AID 720559);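 also: plate controls were DMSO for no effect and equimolar ferric chloride plus clioquinol rescue for full effect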
How it was run: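 Yeast cells expressing toxic A-beta were combined with pinned compounds in growth medium and incubated 48 hr at 30 C. Growth was read as absorbance at 600 nm and normalized to DMSO and to an equimolar FeCl3/clioquinol positive control.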

[10] = qHTS for Activators of Parkin Expression: LOPAC Validation Assay (NLuc Reporter) (AID 720572;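 also: 0% = DMSO and 100% = positive control compound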)
How it was run: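 Neuronal cells with a Parkin promoter-driven FLuc/NLuc coincidence reporter were treated 24 h at 37 C in 7-point dose response (LOPAC). NLuc luminescence read after FLuc; signals normalized to DMSO and positive control (100%).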

[11] = qHTS for Activators of Parkin Expression: LOPAC Validation Assay (FLuc Reporter) (AID 720573; also: potency is read from the fitted curve at half-maximal effect)
How it was run: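 Neuronal cell line stably carrying FLuc/NLuc coincidence reporter under Parkin promoter; cells plated 24 h, then compounds added in 7-point dose response for 24 h at 37 C. FLuc luminescence read; normalized to DMSO and positive control (100%).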

[12] = biological target: T1, Hexokinase-4 (Homo sapiens) + Glucokinase regulatory protein (Homo sapiens) (UniProt P35557+Q14397); test: qHTS assay for inhibitors of recombinant human GCK-GKRP interaction: Diaphorase-coupled assay (AID 743205)
How it was run: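 GST-GCK (10 nM) with FLAG-GKRP (10 nM), 5 mM glucose and 0.4 mM ATP in pH 7.6 Hepes; compounds preincubated 20 min with substrate. G6PDH/diaphorase coupling converts resazurin to resorufin, read kinetically (ex 525/em 590 nm) for 30 min.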

[13] = biological target: T1, Hexokinase-4 (Homo sapiens) + Glucokinase regulatory protein (Homo sapiens); test: qHTS assay for inhibitors of recombinant human GCK-GKRP interaction: HTRF assay (AID 743207);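 also: 0% = DMSO with GCK present and -100% = DMSO wells lacking GCK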
How it was run: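 GST-GCK and FLAG-GKRP (5 nM each) were combined with 2 uM S6P in pH 7.1 Hepes/MgCl2/KCl/DTT buffer, then compound and anti-FLAG XL665/anti-GST K antibodies were added. After 60 min at room temperature, HTRF 665/615 nm emission was read.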

[14] = qHTS Assay for Identifying Gametocytocidal Compounds (AID 743244); also: potency is read from the fitted curve at half-maximal effect;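 as to max response: % is scaled to controls: 0 for no effect and ±100 for the full control effect; actives lower the fluorescent signal which means gametocytes are killed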; conditions: P. falciparum 3D7 stage III-V gametocytes, alamarBlue, 72 h; max response: stronger effect = lower value
How it was run: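 Stage III-V P. falciparum 3D7 gametocytes, 20,000 per well, were exposed to compounds for 72 h at 37C, 5% CO2. AlamarBlue was then added for 24 h and viability was read as fluorescence at Ex 525/Em 598 nm.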

[15] = qHTS profiling of the MIPE4 collection as inhibitors of Plasmodium falciparum (3D7) proliferation (AID 743344; call rule not given here;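 also: scaled between DMSO vehicle wells and 0.29 µM artemisinin as full inhibition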); conditions: P. falciparum 3D7 in erythrocytes, SYBR Green DNA fluorescence, 72 h; at 28.5 µM (top of the series) unless noted
How it was run: as §1

Arylsulfatase A (Homo sapiens), sequence (P15289 whole entry, looked up): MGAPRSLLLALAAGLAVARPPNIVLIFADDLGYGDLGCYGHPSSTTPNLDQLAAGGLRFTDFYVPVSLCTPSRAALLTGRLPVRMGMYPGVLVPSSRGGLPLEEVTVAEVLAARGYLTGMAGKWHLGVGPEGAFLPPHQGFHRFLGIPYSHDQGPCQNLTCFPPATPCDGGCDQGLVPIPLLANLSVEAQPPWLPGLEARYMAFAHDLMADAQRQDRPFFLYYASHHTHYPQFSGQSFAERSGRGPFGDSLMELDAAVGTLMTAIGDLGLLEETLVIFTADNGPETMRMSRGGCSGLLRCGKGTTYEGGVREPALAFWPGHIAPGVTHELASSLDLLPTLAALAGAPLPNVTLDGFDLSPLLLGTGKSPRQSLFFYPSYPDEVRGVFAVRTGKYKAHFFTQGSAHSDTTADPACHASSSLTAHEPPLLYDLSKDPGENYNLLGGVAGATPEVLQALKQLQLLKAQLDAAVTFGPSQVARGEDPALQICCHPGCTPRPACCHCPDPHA
T1 sequence (P35557 whole entry, looked up): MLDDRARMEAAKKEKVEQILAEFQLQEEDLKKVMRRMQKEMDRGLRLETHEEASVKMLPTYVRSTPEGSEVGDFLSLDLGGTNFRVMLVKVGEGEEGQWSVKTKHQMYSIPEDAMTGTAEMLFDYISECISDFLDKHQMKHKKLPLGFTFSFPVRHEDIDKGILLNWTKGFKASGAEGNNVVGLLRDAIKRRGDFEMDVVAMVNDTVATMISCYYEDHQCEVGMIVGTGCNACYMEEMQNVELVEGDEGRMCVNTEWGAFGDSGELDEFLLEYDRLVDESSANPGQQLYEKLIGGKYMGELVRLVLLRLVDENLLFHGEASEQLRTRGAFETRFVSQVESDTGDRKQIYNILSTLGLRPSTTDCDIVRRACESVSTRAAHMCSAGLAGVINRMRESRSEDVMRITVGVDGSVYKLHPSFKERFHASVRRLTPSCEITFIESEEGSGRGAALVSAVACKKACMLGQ
T1 sequence (Q14397 whole entry, looked up): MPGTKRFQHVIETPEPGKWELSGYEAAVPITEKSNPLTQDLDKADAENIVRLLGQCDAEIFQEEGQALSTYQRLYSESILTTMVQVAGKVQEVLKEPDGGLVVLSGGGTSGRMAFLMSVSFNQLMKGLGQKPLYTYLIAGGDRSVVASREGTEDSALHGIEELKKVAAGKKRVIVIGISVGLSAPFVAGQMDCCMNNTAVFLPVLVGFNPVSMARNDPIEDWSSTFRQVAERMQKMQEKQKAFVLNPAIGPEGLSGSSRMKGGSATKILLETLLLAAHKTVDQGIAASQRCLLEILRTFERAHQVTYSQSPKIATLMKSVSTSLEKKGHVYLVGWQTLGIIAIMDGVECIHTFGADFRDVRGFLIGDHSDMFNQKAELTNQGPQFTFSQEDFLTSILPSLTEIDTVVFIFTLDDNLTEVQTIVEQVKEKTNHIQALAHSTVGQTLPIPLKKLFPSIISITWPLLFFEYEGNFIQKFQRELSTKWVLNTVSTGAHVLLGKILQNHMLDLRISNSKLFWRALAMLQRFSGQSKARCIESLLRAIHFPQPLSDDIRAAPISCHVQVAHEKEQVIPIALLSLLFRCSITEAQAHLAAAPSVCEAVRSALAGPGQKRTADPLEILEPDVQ

SMILES | outcome [1] | remaining parasite growth % (stronger effect = lower value) [2] | remaining proliferation (% of control), lower = more inhibition [3] | parasite growth remaining, % of DMSO control (lower = more inhibition) [4] | parasite growth, % of control (lower = inhibition) [5] | growth, % of control [6] | cell viability, % of control (lower = more cytotoxic) [7] | Potency [8] | outcome [9] | outcome [10] | Potency [11] | outcome [12] | outcome [13] | max response [14] | parasite growth, % of DMSO control [15] | Potency [14]
Cc1nc(Nc2ncc(C(=O)Nc3c(C)cccc3Cl)s2)cc(N2CCN(CCO)CC2)n1 | inactive | 71.9% | 34.2% | 65.3% | 17.6% | 3.03% | 74.9% | – | – | – | – | – | – | – | – | –
CN(C)CCCC1(c2ccc(F)cc2)OCc2cc(C#N)ccc21 (configuration not stated) | – | – | – | 63.7% | 45.5% | 93% | 120% | inactive | inactive | inactive | inactive | inactive | inactive | 7.27% (inactive) | 95.4% | –
Nc1nc(OCc2ccccc2)c2[nH]cnc2n1 | – | – | – | – | – | – | 56% | – | inactive | inactive | inactive | inactive | inactive | 13.4% (inactive) | – | –
Nc1cccc2c1CN(C1CCC(=O)NC1=O)C2=O (configuration not stated) | inactive | 98.3% [at 57.5 µM] and 94.5% [at 57.5 µM] | 96.8% [at 57.5 µM] and 102% [at 57.5 µM] | 107% [at 57.5 µM] | 127% [at 57.5 µM] | 108% [at 57.5 µM] | 178% [at 92.2 µM] | – | – | – | – | – | – | 12.8% (inactive) and 1.91% (inactive) | 83.6% [at 57.5 µM] | –
O=C1c2c(O)cc(O)cc2OC(c2ccc(O)c(O)c2)C1O (configuration not stated) | – | – | – | 93.8% | 64.4% | 99.5% | 155% | – | inactive | inactive | inactive | inactive | inactive | -8.7% (inactive) | 75.5% | –
COc1cc(Nc2c(C#N)cnc3cc(OCCCN4CCN(C)CC4)c(OC)cc23)c(Cl)cc1Cl | inactive | -0.245% | 1.13% | 10.9% | – | 3.88% | 5% | – | – | – | – | – | – | – | 6.35% | 3.55 µM (active)
Cc1c(OCC(F)(F)F)ccnc1CS(=O)c1nc2ccccc2[nH]1 (configuration not stated) | – | – | – | – | – | – | 595% | inactive | – | inactive | – | inactive | inactive | – | – | –
O=C(NOCC1CC1)c1ccc(F)c(F)c1Nc1ccc(I)cc1Cl | inactive | – | – | 91.6% | – | 63.7% | 6.36% | – | – | – | – | – | – | – | 24.6% | –
C[C@@H](c1ncncc1F)[C@](O)(Cn1cncn1)c1ccc(F)cc1F | – | – | – | – | – | – | 56.5% | – | – | – | – | – | – | – | – | –
O=C(CCc1ccc(O)cc1)c1c(O)cc(O)cc1O | – | – | – | 96.7% | 7.72% | 5.58% | 141% | 2.69 µM (active) | inactive | inactive | inactive | inactive | inactive | 19.3% (inactive) | – | –
NC(=NCc1ccccc1)NC(=O)c1nc(Cl)c(N)nc1N | – | -0.258% [at 18.4 µM] | – | 98.4% | 83.5% | 98.4% | 130% | – | inactive | inactive | inactive | inactive | inactive | – | – | 23.5 µM (active)
S=c1nc[nH]c2nc[nH]c12 | inactive | 58.5% [at 57.5 µM] | – | 96% | 6.58% | 55.2% | 203% | – | – | – | – | – | – | 21.9% (inactive) and -4.09% (inactive) | 68.3% | –
Cc1ccc(Nc2nccc(N(C)c3ccc4c(C)n(C)nc4c3)n2)cc1S(N)(=O)=O | inactive | – | – | – | – | – | 355% | – | – | – | – | – | – | 45.8% (inactive) | – | –
O=C(O)c1cccnc1Nc1cccc(C(F)(F)F)c1 | – | – | – | 87.2% | 77.4% | 74% | 122% | inactive | inactive | inactive | inactive | inactive | inactive | -9.57% (inactive) and 27.4% (inactive) | 83.9% | –
CCOC(=O)C(C)Oc1cccc2c(=O)n(CC(=O)Nc3ccc4c(c3)OCCO4)ccc12 (configuration not stated) | inactive | 115% | 104% | 92.5% | 81.6% | 96% | 102% | inactive | inactive | inactive | inactive | inactive | inactive | 9.26% (inactive) | – | –
OC(CN1CCN(c2cccc(Cl)c2)CC1)C(c1ccccc1)c1ccccc1 (configuration not stated) | – | – | – | 90.9% | 66% | 47% | 319% | inactive | inactive | inactive | inactive | inactive | inactive | 26.8% (inactive) | 42.2% | –
Cc1cccc(C#Cc2ccccc2)n1 | inactive | 106% | 75.6% | 98.6% | 36.6% | 42% | 40.7% | inactive | inactive | inactive | 2.91 µM (active) | inactive | inactive | 7.87% (inactive) | – | –
CCOC(=O)C1=C(O)C(=O)N(Cc2ccccc2)C1 | inactive | 34% | 67.7% | 104% | – | 93.7% | 81.5% | – | – | – | – | – | – | 44.6% (inactive) | 74.5% | –
Cc1ccc(NC(=O)c2ccc(CN3CCN(C)CC3)cc2)cc1Nc1nccc(-c2cccnc2)n1 | inactive | 1.04% | – | 10.8% | 24.1% | 4.5% | 308% | – | – | – | – | – | – | – | 6.13% | 12.6 µM (active)
CCCS(=O)c1ccc2nc(NC(=O)OC)[nH]c2c1 (configuration not stated) | – | – | – | – | – | – | 32.3% | – | – | – | – | – | – | – | – | –
